High-throughput results as filed in PubChem.
Pf growth 48h: Primary qHTS for delayed death inhibitors of the malarial parasite plastid, 48 hour incubation; Potency, µM (titrated, usually from 28.7 µM), for the others: at the highest dose activity change, negative = inhibition, hits mostly inhibitors; P. falciparum luciferase growth in erythrocytes, 48 h; AID 504832, 2011; 310,000 tested, 5.9% active; also: potency is read from the fitted curve at half-maximal effect
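Here the parasites carry a stable luciferase gene and grow inside erythrocytes in Albumax-based RPMI medium with compound for one erythrocytic cycle. Activity is scored as loss of luminescent signal.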
FBPA Giardia inh: qHTS Assay for Inhibitors of Fructose-1,6-bisphosphate Aldolase from Giardia Lamblia | A8B2U2 | purified Giardia FBPA | Potency, µM (highest dose often 59.6 µM), for inactives: at the top dose activity, negative = inhibition, hits mostly inhibitors | 290,000 tested, 0.71% active; also: potency is read from the fitted curve at half-maximal effect; nearly all actives have a fitted effect of over 55% in size
Target sequence (A8B2U2 whole entry, looked up): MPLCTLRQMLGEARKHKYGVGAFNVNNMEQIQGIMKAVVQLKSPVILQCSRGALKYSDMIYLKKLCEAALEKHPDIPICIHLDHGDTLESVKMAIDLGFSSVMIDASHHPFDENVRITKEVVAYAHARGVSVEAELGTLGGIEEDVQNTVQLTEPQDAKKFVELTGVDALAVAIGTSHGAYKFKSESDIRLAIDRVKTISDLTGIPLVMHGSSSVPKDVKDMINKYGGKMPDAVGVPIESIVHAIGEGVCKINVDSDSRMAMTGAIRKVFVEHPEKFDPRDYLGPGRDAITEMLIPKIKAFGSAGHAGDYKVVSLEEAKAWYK
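40 nM FBPA preincubated 10 min at RT with compound (up to 57.5 uM final), then substrate plus GAPDH/TPI/NAD/arsenate coupling and diaphorase/resazurin added. Fluorescence read after 20 min at RT, 525/598 nm.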
HCMV antiviral: qHTS Assay for inhibitors of the human cytomegalovirus (HCMV) | HFF cells, HCMV-luciferase reporter, 72 h; hits give low values | activity change, negative = inhibition, % at 57.5 µM | 410,000 tested, 4.5% active; in the data active = activity change below about -60%; inconclusive = no clear call, values can overlap the other calls; inactive = above about -39%
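Luciferase read-out from HCMV-luciferase-infected HFFs (MOI 1 PFU/cell) 72 h post infection at 37C; compounds added after 16 h cell attachment; activity normalized between buffer-only basal and Salinomycin (10uM) inhibitor controls.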
Pf growth 96h: Primary qHTS for delayed death inhibitors of the malarial parasite plastid, 96 hour incubation; Potency, µM (top dose mostly 28.7 µM), without a hit: at the highest dose activity change, negative = inhibition, most hits filed as inhibitors; 320,000 tested, 6.9% active; P. falciparum luciferase reporter growth, 96 h; also: potency is read from the fitted curve at half-maximal effect
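96 h incubation, 37 C, 5% CO2, of luciferase-reporter P. falciparum-infected RBCs (2% hematocrit, 0.05% parasitemia final) with test compounds; endpoint luminescence.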
Sm TGR block: qHTS Assay for the Inhibitors of Schistosoma Mansoni Peroxiredoxins; purified TGR, DTNB reduction, TNB absorbance 405 nm; Potency, µM (highest dose often 114 µM), for the others: at the highest dose activity change, negative = inhibition, usual class: inhibitors; 360,000 tested, 3% active; AID 485364, 2010; also: potency is read from the fitted curve at half-maximal effect; nearly all actives have a fitted effect of over 60% in size
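Kinetic colorimetric format: TGR-catalysed, NADPH-driven DTNB reduction monitored via TNB absorbance. Enzyme dispensed at 20 nM; compound exposure 15 min at room temperature before reaction start.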
Starred values were filed as active, the others as inactive; i = inactive; ? = inconclusive; · = no result shown; [ ] = remark or other dose. An excerpt weighted towards active compounds, which were near 14% of everything screened. Unless noted, calls follow the shape of the dose curve; as a rule, active = well fitted curve in the direction sought with a large enough effect; inconclusive = small, poorly fitted or top-dose-only effect, or another doubt; inactive = no such curve, though single readings can be large; an effect the other way counts as inactive or inconclusive. % is scaled to controls: 0 for no effect and ±100 for the full control effect.

SMILES	Pf growth 48h	FBPA Giardia inh	HCMV antiviral	Pf growth 96h	Sm TGR block
C=CCc1cc(/C=C2/NC(=O)N(CC)C2=O)cc(OCC)c1OCc1ccc(C(=O)O)cc1	-17%	2%	-4	?	-10%
COc1ccc(CCNC(=O)CCc2c(C)nc3c(c(C)nn3-c3ccc(C)c(C)c3)c2C)cc1OC	·	·	16	·	7%
CC(C(=O)NCCN1C(=O)S/C(=C\c2cccnc2)C1=O)N1C(=O)c2ccccc2C1=O (centres undefined)	?	4%	-8	3%	4%
Fc1ccc(CNCc2ccccc2Cl)cc1	3%	?	?	20%	1%
O=C1/C(=C/c2ccccc2)CCc2ccc(Cl)nc21	·	·	-63*	·	·
FC(F)(F)c1cc(CN2CCC3(CCNCC3)CC2)cc(C(F)(F)F)c1	·	7%	·	·	·
N#Cc1nc(-c2cccc3ccccc23)oc1NCC1CCCO1 (centres undefined)	46%	-17%	-67*	4%	13%
CCCCCCCCCC(=O)OCC(CO)OC(=O)CCCCCCCCC (centres undefined)	·	-1%	·	·	·
Cn1c(=O)c2c(nc(SC3C(=O)CC(C)(C)CC3=O)n2C)n(C)c1=O	24%	0%	0	12µM*	-17%
Cc1cc(C)c(CN2CCN(C(=O)Cn3cnc(C(=O)Nc4ccc(C)c(C)c4)n3)CC2)c(C)c1	·	·	-102*	·	·
CCOc1ccc(NS(=O)(=O)c2ccc(C(=O)N3CCN(C(C)=O)CC3)cc2)cc1	6%	·	·	?	0%
CC(C)C(Nc1ncnc2c1oc1ccccc12)C(=O)O (centres undefined)	23%	6%	48	4.7µM*	9%
CC(=O)c1cccc(NS(=O)(=O)c2cccc(S(=O)(=O)c3ccc(Br)cc3)c2)c1	·	·	?	·	13µM*
COCCNCC(=O)Nc1ccccc1Sc1ccccc1	19%	-22%	16	0%	2%
COc1ccc(C)cc1N(C)C(=O)c1sc2nc3n(c(=O)c2c1C)CCCCC3	·	·	-2	·	22µM*
O=C(C1=C(O)C(=O)N(CCN2CCOCC2)C1c1cccc(O)c1)c1cc2ccccc2o1 (centres undefined)	9%	14%	-27	2%	?
COC(=O)C1=C(C(=O)OC)[C@@H]2N(Cc3ccccc3)c3ccccc3[C@@]23C[C@@H](C(=O)OC)N(S(=O)(=O)c2ccc(OC)cc2)C3=N1	·	7%[12.9 µM]	·	·	·
CCOc1ccccc1N(CC(=O)N1CCC(C)CC1)S(=O)(=O)c1ccc(C)cc1	?	·	-19	8%	2%
Cn1cc([N+](=O)[O-])c(C(=O)Nc2ccc(C3CCCCC3)cc2)n1	33%	0%	-100*	14%	15%
CN(C)/C=C/C(=O)c1ccc([N+](=O)[O-])c(CS(=O)(=O)c2ccc(Cl)cc2)c1	-17%	-1%	-6	-4%	-5%
CC(C(=O)N1c2ccccc2Sc2ccccc21)n1nnc(-c2cccs2)n1 (centres undefined)	?	16%	-24	·	4%
Cc1ccc(S(=O)(=O)N=S(CCO)CCO)cc1	19%	4%	15	-6%	8%
Cn1c(=O)c2c(ncn2CC(=O)OCC(=O)c2ccc(Br)cc2)n(C)c1=O	·	·	-6	·	·
Cc1noc(C)c1CSc1nc2ccccc2c(=O)n1-c1ccccc1	·	4%	64	-21%	7%[11.4 µM]
CCC[C@H]1[C@@H](NS(=O)(=O)c2ccc(Br)cc2)CC[C@@]23CCCN2C(=O)CCC[C@@H]13	·	·	29	·	·
SMILES	Pf growth 48h	FBPA Giardia inh	HCMV antiviral	Pf growth 96h	Sm TGR block
COc1ccc(S(=O)(=O)/N=C2/NC(=O)/C(=C\c3ccco3)S2)cc1	34%	6%	-16	27%	45µM*
C=CCC(C(=O)Oc1c(C(C)(C)C)cc(C)cc1C(C)(C)C)c1ccccc1 (centres undefined)	?	·	-3	?	7%
Cc1ccc2nc3c(c(Nc4ccccc4)c2c1)CCC3	?	-3%	?	9.3µM*	0%
CCN(CC)S(=O)(=O)c1cc(NC(=O)c2cc(-c3ccccn3)nc3ccccc23)ccc1C	9.3µM*	-11%	15	?	5%
COc1cc2c(cc1OC)CN(c1ccc(-c3ccccc3OC)nn1)CC2	5.2µM*	-15%	·	6%[5.75 µM]	-4%
C=CCc1cc(Cl)ccc1OCCCNC(C)C	?	-24%	-26	23%	-18%
CN(C)c1ccc(N=Nc2ccccc2C(=O)OCC(=O)NC2CCCC2)cc1	-6%	0%	?	8.3µM*	-12%
COc1ccc(OCC(=O)Nc2cccc(NC(=O)c3ccco3)c2)cc1	-8%	-1%	-22	24%	-2%
COc1ccc(OCC(=O)NCCCCCCNC(=O)COc2ccc(OC)cc2)cc1	-14%	·	-19	2.9µM*	2%
COc1cc2cc(C(=O)Nc3ccc4c(c3)OCCO4)[nH]c2cc1OC	-1%	·	-68*	-12%	-6%
CCN(CC)c1ccc(/C=N/Nc2nc3ccccc3[nH]2)cc1	1.9µM*	?	·	2.6µM*	?
CN(/N=C/c1ccc2c(c1)OCO2)c1nc(N2CCOCC2)nc(N2CCOCC2)n1	7%	-7%	56	5%	-1%
COc1ccccc1-c1ccc2c(c1)C(C)(Cc1ccc(OC(F)(F)F)cc1)C(=O)N2 (centres undefined)	·	·	-23	·	·
CCOc1cccc(C(=O)Nc2cccc(C(=O)NC(C)(C)C)c2)c1	-6%	6%	-24	8%	1%
O=C(CSc1nncn1-c1cccnc1)Nc1cccc(C(F)(F)F)c1	12%	15%	-23	2%	-8%
O=C(Cc1ccccc1)Nc1nc2ccccc2[nH]1	58%	-3%	-33	·	?
CCCCCCSc1ccc([C@@H]2[C@H]3C(=O)N(CC)C(=O)[C@H]3[C@]3(C(=O)OC)CCCN23)cc1	?	·	62	10µM*	-17%
COc1ccc(N2CCN(CC(=O)c3ccccc3)CC2)cc1	-7%	-20%	·	-16%	13µM*
CC(C)c1nnc(NC(=O)CCS(=O)(=O)c2nc(-c3cccs3)cc(C(F)(F)F)n2)s1	28%	2%	43	0.74µM*	20µM*
CC(Sc1n[nH]c(-c2cccs2)n1)C(=O)N1CCCC1 (centres undefined)	·	·	20	·	·
CCOc1cccc(/C=N/Nc2nc(N3CCCC3)nc(N3CCCC3)n2)c1O	0.83µM*	5%	-32	-2%	5%
Cc1nnc(SCC(=O)c2cc(C)n(-c3c(C)n(C)n(-c4ccccc4)c3=O)c2C)s1	8%	2%	-1	-5%	0%
CCOC(=O)[C@]12Cc3ccc(C)cc3[C@H]1N(C1CCCCC1)C(=O)c1cc(OC)ccc12	·	·	-103*	·	·
Cc1ccc(-n2c(=O)c3c(c4cc(C)ccc4n3C)n(CC(=O)Nc3c(C)cccc3C)c2=O)cc1	·	·	21	·	-5%
Cn1c(=O)c(-c2cc(F)cc(F)c2)nc2cncnc21	·	7%	·	·	·
CC(=O)c1ccc(-c2cccc(-c3nc4ccccn4c3NC3CCCCC3)c2)cc1	12µM*	·	-29	?	-1%
